7 molecules from PubChem BioAssay (NCATS) can be followed below.

Inconclusive results are not listed. The source made the active and inactive calls. Unless noted, calls come from the whole dose curve; as a rule, active = well fitted curve in the direction sought with a large enough effect; inconclusive = small, poorly fitted or top-dose-only effect, or another doubt; inactive = no such curve, though single readings can be large; an effect the other way counts as inactive or inconclusive.

Assay [1] concerns the target Transient receptor potential cation channel subfamily V member 1 (Homo sapiens) (UniProt Q8NER1). Put plainly: HTS Assay for Compounds that Act as Enhancers of the Vanilloid Receptor 1 (AID 488979). Note: 0% is about no effect. In short, it runs like this: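 Calcium influx kinetics via Fluo-8 (480/520 nm) in TRPV1-expressing cells, 2000/well cultured overnight at 35.5C. Compound-alone read 3 min (agonist phase), followed by EC20 capsaicin challenge for 2 min (enhancer phase).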

The target of assay [2] is Thyrotropin receptor (Homo sapiens) (UniProt P16473). Nature of the assay: qHTS Assay for Antagonists of the Thyroid Stimulating Hormone Receptor (AID 488980). Note: series mostly up to about 58 µM; 0% is about no effect. In outline: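 TSHR-HEK293 cells; 70 uM RO 20-1724 PDE inhibitor; compound + EC80 TSH (4 nM final); anti-cAMP cryptate antibody/cAMP-d2 in lysis buffer, 30 min RT; HTRF 665/620 nm read.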
Chain of Thyrotropin receptor (Homo sapiens) (P16473 whole entry, looked up): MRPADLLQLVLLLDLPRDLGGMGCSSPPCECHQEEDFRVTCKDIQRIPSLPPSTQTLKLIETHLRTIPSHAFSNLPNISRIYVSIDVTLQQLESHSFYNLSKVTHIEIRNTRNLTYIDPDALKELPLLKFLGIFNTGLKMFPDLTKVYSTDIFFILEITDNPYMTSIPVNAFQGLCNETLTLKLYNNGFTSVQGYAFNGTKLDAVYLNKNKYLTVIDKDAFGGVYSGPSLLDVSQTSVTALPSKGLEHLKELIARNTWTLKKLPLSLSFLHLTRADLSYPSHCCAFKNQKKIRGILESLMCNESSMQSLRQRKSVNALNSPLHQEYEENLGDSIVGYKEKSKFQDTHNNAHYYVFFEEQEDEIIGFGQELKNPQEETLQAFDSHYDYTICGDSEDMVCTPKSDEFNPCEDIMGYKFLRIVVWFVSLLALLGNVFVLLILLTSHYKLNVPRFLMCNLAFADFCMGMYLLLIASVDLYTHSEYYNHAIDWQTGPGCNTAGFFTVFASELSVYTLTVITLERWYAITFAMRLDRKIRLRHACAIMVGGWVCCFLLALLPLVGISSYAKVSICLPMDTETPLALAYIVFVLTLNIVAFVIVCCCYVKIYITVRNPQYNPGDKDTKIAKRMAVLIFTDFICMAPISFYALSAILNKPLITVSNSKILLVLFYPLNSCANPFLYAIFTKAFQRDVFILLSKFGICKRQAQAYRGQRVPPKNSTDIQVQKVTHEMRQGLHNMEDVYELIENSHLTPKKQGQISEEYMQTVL
(In general: In qHTS, concentration-response curves come from the screen itself.)

In assay [3] the target is D(1A) dopamine receptor (Homo sapiens) (UniProt P21728). Nature of the assay: HTS Assay for Allosteric Agonists of the Human D1 Dopamine Receptor: Primary Screen for Agonists (AID 488981). Note: 0% is about no effect. In outline: (§1)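 Calcium flux in an inducible, force-coupled HEK293 Trex D1 line (overnight at 30 C): agonist mode is the 180 s kinetic read after compound; potentiator mode is the following 180 s read after dopamine at EC20.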
Chain of D(1A) dopamine receptor (Homo sapiens) (P21728 whole entry, looked up): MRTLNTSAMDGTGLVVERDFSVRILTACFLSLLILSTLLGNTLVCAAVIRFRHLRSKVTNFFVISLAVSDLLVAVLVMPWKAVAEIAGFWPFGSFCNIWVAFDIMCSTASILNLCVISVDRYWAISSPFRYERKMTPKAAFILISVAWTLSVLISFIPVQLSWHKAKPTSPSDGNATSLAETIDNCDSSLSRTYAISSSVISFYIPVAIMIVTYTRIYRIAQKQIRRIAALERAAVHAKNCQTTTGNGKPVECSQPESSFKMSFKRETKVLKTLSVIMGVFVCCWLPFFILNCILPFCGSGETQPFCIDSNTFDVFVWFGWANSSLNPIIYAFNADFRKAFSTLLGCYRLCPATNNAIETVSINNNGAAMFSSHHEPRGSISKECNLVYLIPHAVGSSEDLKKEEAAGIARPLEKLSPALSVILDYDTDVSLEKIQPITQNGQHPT

Assay [4] shares this target. Nature of the assay: HTS Assay for Allosteric Agonists of the Human D1 Dopamine Receptor: Primary Screen for Potentiators (AID 488982). Note: 0% is about no effect. In outline:
as §1

Assay [5] shares this target. Nature of the assay: HTS Assay for Allosteric Agonists of the Human D1 Dopamine Receptor: Primary Screen for Antagonists (AID 488983).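 Note: calcium flux response to an EC80 dopamine challenge measured with no-wash dye; nearly all actives have a fitted effect of over 65% in size.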 Note: potency is the fitted concentration of half-maximal effect. In short, it runs like this: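 Screening of inducible HEK293 T-REx D1 cells: compound first, EC80 dopamine 180 s later, each phase read kinetically for calcium over 180 s.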
The nature of assay [6]: Validation screen for small molecules that induce genotoxicity in human embryonic kidney (HEK293T) cells expressing luciferase-tagged ELG1 (AID 493106). Note: 0% is about no effect. In outline: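 Reporter-gene quantitative HTS in HEK293T cells carrying luciferase-tagged ELG1, whose level climbs under genotoxic stress. Compound exposure lasts 16 hr at 37 °C before luciferase detection.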
Assay [7] has as its target ATPase family AAA domain-containing protein 5 (Homo sapiens) (UniProt Q96QE3). Nature of the assay: Validation screen for small molecules that inhibit ELG1-dependent DNA repair in human embryonic kidney (HEK293T) cells expressing luciferase-tagged ELG1 (AID 493107). Note: nearly all actives have a fitted effect of over 70% in size. Note: potency is the fitted concentration of half-maximal effect. In outline: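 Quantitative HTS in HEK293T cells carrying luciferase-tagged ELG1, stimulated with 5-fluorouridine alongside compound for 16 hr. Loss of luciferase signal marks inhibition of ELG1 response.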

For assay [8], the target named is Thyrotropin-releasing hormone receptor (Homo sapiens) (UniProt P34981). Put plainly: qHTS for Small Molecule Agonists and Allosteric Enhancers of Human TRH Receptor: Validation Screen for Agonists (AID 493127;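 active = calcium activation more than 3 SD above the typical response in the agonist read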;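 note: intracellular calcium rise by fluo-8 fluorescence before TRH EC20 addition; 0% is about no effect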). The conditions noted are these: TRH receptor agonist cell assay; at 2 µM; stronger effect = higher value. In short, it runs like this:
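Gq-coupled calcium mobilization in TRHR cells after compound addition, monitored kinetically with fluo-8 dye on an FDSS reader.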

Assay [9] is described as follows: Nrf2 qHTS screen for inhibitors: Validation (AID 493153; active = well fitted inhibition curve with a large enough effect in the main read-out, with a control signal flat, not every such curve was filed as active). The conditions noted are these: Potency: luciferase luminescence; viability change: measured here: cytotoxicity max response. In outline: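 Dose-response validation uses reporter A549 cells with firefly luciferase under an antioxidant response element. Compounds stay on cells 18-24 h at 37°C, and luminescence indicates Nrf2-driven transcription.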

Assay [10] in a line: qHTS for Inhibitors of Cell Surface uPA Generation: Validation Assay (AID 493164).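 Note: RAW 264.7 macrophage cells exposed to compound for 18 h; 0% is about no effect.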 In short, it runs like this: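 RAW 264.7, 4000 cells/well, o/n plating; cpd 7-pt 1:5 dilution 2.45 nM–38.3 uM final; 18 h, 37 C/5% CO2; ATP-Lite, 5 s luminescence exposure.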
Assay [11] has as its target Galactokinase (Homo sapiens) (UniProt P51570). Nature of the assay: qHTS Validation Assay for Inhibitors of Human Galactokinase (GALK) (AID 493189). Note: 0% is about no effect. In short, it runs like this:
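Luminescence from leftover ATP (Kinase-Glo Plus, 10 min) served as read-out after a 1 h room-temperature reaction of 5 nM GALK, 100 uM galactose and 35 uM ATP at pH8.0.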

Assay [12] is described as follows: Validation screen for small molecules that induce DNA re-replication in SW480 colon adenocarcinoma cells (AID 504364). Note: 0% is about no effect. In short, it runs like this:
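Cells are treated 48 hr with test compound, stained 40 min with Hoechst at 37 C, and scanned for nuclear fluorescence; compounds inducing re-replication increase nuclei with elevated intensity.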

Assay [13] deals with Phosphoglycerate kinase, glycosomal (Trypanosoma brucei brucei) (UniProt P07378). Put plainly: qHTS Validation Assay to Find Inhibitors of Phosphoglycerate Kinase (AID 504547).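 Note: control wells lack PGK and mark full inhibition.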 In short, it runs like this: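 Inhibition of the enzyme is judged by a Kinase-Glo Plus luminescent signal following a one-hour incubation at room temperature. Because 1,3-BPG is unstable, it is made in situ by GAPDH at 100nM final; no-PGK wells define the baseline.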
Chain of Phosphoglycerate kinase, glycosomal (Trypanosoma brucei brucei) (P07378 whole entry, looked up): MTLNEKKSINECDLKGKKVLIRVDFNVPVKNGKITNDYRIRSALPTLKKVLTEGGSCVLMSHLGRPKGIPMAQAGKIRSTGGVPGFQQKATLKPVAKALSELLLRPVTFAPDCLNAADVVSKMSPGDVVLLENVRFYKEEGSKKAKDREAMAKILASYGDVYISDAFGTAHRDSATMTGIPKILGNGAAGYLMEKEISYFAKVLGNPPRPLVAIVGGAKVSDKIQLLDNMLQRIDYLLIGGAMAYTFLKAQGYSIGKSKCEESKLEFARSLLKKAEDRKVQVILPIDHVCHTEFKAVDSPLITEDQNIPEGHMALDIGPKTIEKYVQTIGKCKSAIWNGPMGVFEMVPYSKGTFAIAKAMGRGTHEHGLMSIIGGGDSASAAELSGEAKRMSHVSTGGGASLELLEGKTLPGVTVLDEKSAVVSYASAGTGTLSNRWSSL

The target in assay [14] is phosphoglycerate mutase (Leishmania major) (UniProt Q4Q090). Put plainly: qHTS Validation Assay to Find Inhibitors of Phosphoglycerate Mutase (AID 504548). Note: series mostly up to about 58 µM; % is set by controls: 0 for no effect and ±100 for the full control effect. The conditions noted are these: Potency: inhibition qHTS. In short, it runs like this: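 Lm PGAM at 1.25 nM final with substrate in 100 mM TEA pH 7.6, 5 mM MgCl2, 0.01% Tween-20; 45 min at room temperature. Kinase-GloPlus added, 10 min, end-point luminescence read.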
Chain of phosphoglycerate mutase (Leishmania major) (Q4Q090 1-553): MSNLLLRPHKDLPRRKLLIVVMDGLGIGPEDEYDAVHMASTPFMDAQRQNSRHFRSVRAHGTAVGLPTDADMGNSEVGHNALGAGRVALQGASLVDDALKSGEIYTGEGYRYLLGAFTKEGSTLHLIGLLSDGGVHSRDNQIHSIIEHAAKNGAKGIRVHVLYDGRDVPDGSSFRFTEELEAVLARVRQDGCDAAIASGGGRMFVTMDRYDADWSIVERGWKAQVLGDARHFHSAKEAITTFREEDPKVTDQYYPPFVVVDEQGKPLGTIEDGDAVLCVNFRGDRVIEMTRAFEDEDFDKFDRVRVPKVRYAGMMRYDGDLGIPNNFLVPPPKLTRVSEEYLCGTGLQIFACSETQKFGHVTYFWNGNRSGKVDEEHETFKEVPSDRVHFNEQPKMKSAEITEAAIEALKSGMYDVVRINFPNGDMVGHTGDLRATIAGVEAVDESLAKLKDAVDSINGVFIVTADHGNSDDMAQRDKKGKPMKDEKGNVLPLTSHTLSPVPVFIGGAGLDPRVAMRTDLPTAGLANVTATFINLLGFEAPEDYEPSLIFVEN

The target of assay [15] is Ubiquitin carboxyl-terminal hydrolase 1 (Homo sapiens) (UniProt O94782). Nature of the assay: Inhibitors of USP1/UAF1: Pilot qHTS (AID 504865).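 Note: rhodamine fluorescence freed from ubiquitin-rhodamine substrate followed over time; top concentration of the series differs between compounds; % is set by controls: 0 for no effect and ±100 for the full control effect; nearly all actives have a fitted effect of over 35% in size.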 In outline:
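1nM USP1/UAF1 + cpd, 15 min RT; start w/ Ub-Rho 150nM final; kinetic FL 480/540 nm, 6 reads q60 s. Buffer 50mM HEPES pH 7.8, 0.5mM EDTA, 1mM TCEP, 0.01% Tween-20, 0.1 mg/ml BSA.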

A short description of assay [16]: qHTS for Inhibitors of ATXN expression: Validation of Cytotoxic Assay (AID 588349).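 Note: cells exposed to compound for 72 hr; % is set by controls: 0 for no effect and ±100 for the full control effect.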 In outline: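 HEK293, compound dose series, 72 hr / 37 degrees C; viability via CellTiter Glo (intracellular ATP).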
Assay [17] in a line: qHTS for Inhibitors of ATXN expression: Validation (AID 588378). Note: nearly all actives have a fitted effect of over 75% in size. Note: potency is the fitted concentration of half-maximal effect. In short, it runs like this: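 Cells: HEK293-ATXN2-FFLuc, phenol-red free DMEM, 2 h attachment. Compound pin-transfer, 24 h, 37 degrees C, 5% CO2. CellTiter-Fluor 30 min, Ex405/Em525; Bright-Glo 5 min, luminescence 2 s exposure.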
Assay [18] deals with Peptidyl-prolyl cis-trans isomerase NIMA-interacting 1 (Homo sapiens) (UniProt Q13526). Put plainly: qHTS Validation Assay to Find Inhibitors of Pin1 (AID 504536; active = well fitted inhibition curve with a large enough effect in the polarisation, with a control signal flat, not every such curve was filed as active; the % refers to the polarisation;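 note: 0% = full Pin1 enzyme wells and -100% = no-enzyme wells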). In short, it runs like this:
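Fluorescence polarization competition: compounds (titration) displace HiFluor-488-labeled Pin1-1b peptide from Pin1 (0.3 uM final) in pH 7.5 HEPES buffer with DTT, 10 min at room temperature; %Activity normalized to no-enzyme wells, curves fitted.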

Chain of Ubiquitin carboxyl-terminal hydrolase 1 (Homo sapiens) (O94782 whole entry, looked up): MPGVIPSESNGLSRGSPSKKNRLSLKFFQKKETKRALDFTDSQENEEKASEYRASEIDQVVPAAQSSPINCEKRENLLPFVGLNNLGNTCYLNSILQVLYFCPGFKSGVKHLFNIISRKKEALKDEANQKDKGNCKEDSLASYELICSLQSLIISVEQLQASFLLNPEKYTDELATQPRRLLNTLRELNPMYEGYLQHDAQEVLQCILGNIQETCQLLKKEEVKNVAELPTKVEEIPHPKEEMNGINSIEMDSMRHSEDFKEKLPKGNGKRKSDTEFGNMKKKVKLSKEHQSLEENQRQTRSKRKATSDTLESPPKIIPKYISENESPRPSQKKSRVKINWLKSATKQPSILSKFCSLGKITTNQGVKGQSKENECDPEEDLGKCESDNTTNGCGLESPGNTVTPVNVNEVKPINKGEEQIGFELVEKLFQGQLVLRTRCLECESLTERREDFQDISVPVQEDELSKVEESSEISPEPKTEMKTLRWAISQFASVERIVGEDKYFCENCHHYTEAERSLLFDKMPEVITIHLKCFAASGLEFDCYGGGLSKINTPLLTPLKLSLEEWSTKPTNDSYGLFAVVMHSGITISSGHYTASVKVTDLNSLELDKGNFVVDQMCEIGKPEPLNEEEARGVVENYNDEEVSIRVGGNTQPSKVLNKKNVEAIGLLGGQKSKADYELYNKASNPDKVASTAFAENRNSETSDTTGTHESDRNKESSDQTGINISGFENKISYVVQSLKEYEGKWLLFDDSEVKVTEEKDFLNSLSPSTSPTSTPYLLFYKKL
Chain of Galactokinase (Homo sapiens) (P51570 whole entry, looked up): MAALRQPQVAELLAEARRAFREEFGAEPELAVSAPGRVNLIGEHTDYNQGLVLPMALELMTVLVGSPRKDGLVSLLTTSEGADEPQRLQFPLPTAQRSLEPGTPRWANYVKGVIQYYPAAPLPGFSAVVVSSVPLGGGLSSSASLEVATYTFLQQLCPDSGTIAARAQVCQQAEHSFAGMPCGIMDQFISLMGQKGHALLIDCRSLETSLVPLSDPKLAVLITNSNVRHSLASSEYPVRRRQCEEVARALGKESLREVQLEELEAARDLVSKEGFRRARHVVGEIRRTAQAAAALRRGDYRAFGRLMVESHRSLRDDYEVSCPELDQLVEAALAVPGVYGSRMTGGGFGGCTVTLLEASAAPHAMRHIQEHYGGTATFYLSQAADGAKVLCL
Chain of Thyrotropin-releasing hormone receptor (Homo sapiens) (P34981 whole entry, looked up): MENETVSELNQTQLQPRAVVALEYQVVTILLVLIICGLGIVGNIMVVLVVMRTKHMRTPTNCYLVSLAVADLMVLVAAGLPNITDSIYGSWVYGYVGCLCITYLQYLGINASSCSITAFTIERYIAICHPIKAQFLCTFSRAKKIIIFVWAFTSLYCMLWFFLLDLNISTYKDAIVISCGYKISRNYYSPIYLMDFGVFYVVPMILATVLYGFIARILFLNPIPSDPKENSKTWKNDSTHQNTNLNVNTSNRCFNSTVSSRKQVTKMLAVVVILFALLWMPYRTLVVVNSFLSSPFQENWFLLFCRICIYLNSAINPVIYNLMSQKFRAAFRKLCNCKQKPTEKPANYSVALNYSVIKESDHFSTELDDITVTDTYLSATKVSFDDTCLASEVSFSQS
Chain of Peptidyl-prolyl cis-trans isomerase NIMA-interacting 1 (Homo sapiens) (Q13526 whole entry, looked up): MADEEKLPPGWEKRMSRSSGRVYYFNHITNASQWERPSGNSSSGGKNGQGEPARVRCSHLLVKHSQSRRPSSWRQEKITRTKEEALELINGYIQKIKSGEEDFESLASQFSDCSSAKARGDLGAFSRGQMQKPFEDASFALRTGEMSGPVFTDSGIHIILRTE
Chain of Transient receptor potential cation channel subfamily V member 1 (Homo sapiens) (Q8NER1 whole entry, looked up): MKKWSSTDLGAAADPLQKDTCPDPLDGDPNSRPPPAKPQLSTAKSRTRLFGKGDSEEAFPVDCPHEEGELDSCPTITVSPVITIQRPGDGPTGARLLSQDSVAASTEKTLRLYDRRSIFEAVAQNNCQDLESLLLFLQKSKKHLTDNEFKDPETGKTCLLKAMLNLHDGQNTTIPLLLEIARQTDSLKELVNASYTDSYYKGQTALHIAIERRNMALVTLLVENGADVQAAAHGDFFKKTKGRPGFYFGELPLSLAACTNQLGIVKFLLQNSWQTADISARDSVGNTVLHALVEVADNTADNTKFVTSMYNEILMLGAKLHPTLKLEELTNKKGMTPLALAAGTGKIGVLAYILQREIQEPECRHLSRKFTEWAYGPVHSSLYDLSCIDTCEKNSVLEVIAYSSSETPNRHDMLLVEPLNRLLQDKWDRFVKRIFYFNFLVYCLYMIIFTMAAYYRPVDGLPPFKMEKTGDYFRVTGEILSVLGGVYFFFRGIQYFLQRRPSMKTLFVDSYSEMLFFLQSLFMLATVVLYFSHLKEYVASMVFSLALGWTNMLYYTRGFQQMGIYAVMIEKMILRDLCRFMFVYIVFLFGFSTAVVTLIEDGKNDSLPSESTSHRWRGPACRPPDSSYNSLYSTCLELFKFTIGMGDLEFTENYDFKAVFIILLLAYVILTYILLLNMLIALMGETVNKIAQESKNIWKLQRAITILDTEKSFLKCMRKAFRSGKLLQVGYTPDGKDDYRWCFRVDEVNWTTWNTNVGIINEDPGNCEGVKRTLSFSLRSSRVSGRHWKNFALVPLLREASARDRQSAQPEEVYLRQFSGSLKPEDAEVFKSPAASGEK

As to `NC1(C(=O)O)CCc2cc(C(=O)O)ccc21` (stereo not drawn), the result in assay [1], in assay [2] and in [10] was inactive. Also, the Potency entry in [3], in assay [4], in assay [5], in assay [6], in assay [7] and in [9] was “inactive” each time. In addition, the Potency result in assay [11], in [12], in assay [13], in assay [14], in [15] and in assay [16] was “inactive” in each case. Also, the Potency entry in [17] is “inactive”. In [8], the activation was 1.19% (inactive). Besides, in assay [9], the viability change was -0.824%.
As to `COc1ccccc1N1CCN(CCCCN2C(=O)c3ccccc3C2=O)CC1`, the result in assay [1], in assay [2] and in assay [10] was inactive. Moreover, the Potency result in assay [3], in assay [4], in [6], in assay [7], in assay [9] and in assay [11] was “inactive” throughout. The Potency result in assay [18], in assay [13], in assay [15], in [16] and in [17] was “inactive” throughout. The Potency in assay [5] was 10 µM (active). In addition, the activation in [8] was -3.44% (inactive). In addition, in assay [9], the viability change amounted to 4.76%.
Regarding `COc1ccc(NC(=O)c2ccc(-c3ccc(-c4noc(C)n4)cc3C)cc2)cc1N1CCN(C)CC1`, the outcome in assay [1] and in [2] was inactive. The Potency result in assay [3], in assay [4], in assay [6], in [9], in assay [11] and in assay [12] was “inactive” in each case. The Potency result in assay [18], in assay [13], in [14] and in assay [15] was “inactive” throughout. Further, the figures for the Potency in assay [5], in assay [7] and in [17] were 20 µM (active), 20.6 µM (active) and 22.4 µM (active), respectively. The activation in assay [8] is 2.25% (inactive). For the same molecule, the viability change in [9] is -8.26%.
In the case of `O=C(OCCN1CCOCC1)C1(c2ccccc2)CCCCC1`, the result in [1] and in [2] was inactive. Besides, the Potency result in assay [3], in assay [4], in assay [5], in [6], in assay [7] and in assay [9] was “inactive” each time. Further, the Potency result in assay [11], in assay [12], in [18], in assay [13], in [14] and in assay [15] was “inactive” each time. For the same molecule, the Potency result in [16] and in assay [17] was “inactive” each time. Besides, the activation in assay [8] is -4.62% (inactive). Moreover, in [9], the viability change is -0.582%.
As for `CC(C)C[C@H](NC(=O)C1OC1C(=O)O)C(=O)NCCCCN=C(N)N` (stereo partly drawn), the outcome in assay [1], in assay [2] and in assay [10] was inactive. Further, the Potency result in assay [3], in assay [4], in assay [5], in [6], in assay [7] and in [11] was “inactive” each time. Moreover, the Potency result in assay [12], in assay [18], in [13], in assay [14] and in assay [15] was “inactive” throughout. The activation in [8] was 0% (inactive).
`NCCC1CCCC(CCN)N1` (stereo not drawn): the result in [1], in assay [2] and in assay [10] was inactive. For the same molecule, the Potency result in assay [3], in [4], in assay [5], in assay [6], in [7] and in [11] was “inactive” in each case. The Potency entry in assay [12], in [18], in assay [14], in [15], in [16] and in [17] was “inactive” throughout. In addition, the activation in [8] is 1.19% (inactive).
On to `NC(=O)CC[C@H](N)C(=O)O`, for which the result in assay [1], in assay [2] and in [10] was inactive. For the same molecule, the Potency result in assay [3], in assay [4], in [5], in assay [6], in [7] and in assay [9] was “inactive” each time. Besides, the Potency entry in assay [11], in assay [18], in assay [13], in assay [14], in assay [15] and in assay [17] was “inactive” throughout. Further, in [8], the activation was -0.625% (inactive). In addition, the viability change in [9] came out at 2.88%.
